Reference: PubChem BioAssay (NCI)
This is part of a sample that, as a whole, favours compounds with a hit. Of some 79,000 tested, about 15% had one in any assay. Active and inactive are the calls of the source. Cut-off read from the data, not from the text of the source: active = growth inhibition above about 70%; inactive = the rest.

What was measured:
[1] = NCI Yeast Anticancer Drug Screen. Data for the mec2-1 strain (AID 157); conditions: S. cerevisiae mec2-1 strain, hits give high values
Method in brief: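 Cells of the genetically defined mec2-1 yeast strain are incubated with test compound. Inhibition of growth is calculated against vehicle-treated controls.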

[2] = NCI Yeast Anticancer Drug Screen. Data for the rad14 strain (AID 159);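 note: 0% = growth of vehicle-treated control cultures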; conditions: S. cerevisiae rad14 strain growth inhibition, hits give high values
Method in brief: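 DNA repair-defective yeast, compound-exposed; % growth inhibition derived by comparison with vehicle-treated controls.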

[3] = NCI Yeast Anticancer Drug Screen. Data for the sgs1 mgt1 strain (AID 161);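 note: 0% = growth of cultures given vehicle only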; conditions: S. cerevisiae sgs1 mgt1 strain, hits give high values
Method in brief: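 Genetically altered yeast, compound exposure, growth inhibition relative to vehicle.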

[4] = NCI Yeast Anticancer Drug Screen. Data for the CLN2oe strain (AID 163);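 note: 0% = growth of vehicle-only control cultures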; conditions: S. cerevisiae CLN2oe strain, hits give high values
Method in brief: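 Strain altered in cell-cycle control, incubated with compound; growth compared to solvent-treated controls.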

[5] = NCI Yeast Anticancer Drug Screen. Data for the cln2 rad14 strain (AID 165);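 note: 0% = growth equal to vehicle treated cultures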; conditions: S. cerevisiae cln2 rad14 strain, hits give high values
Method in brief: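 The screen exposed genetically defined yeast (cln2 rad14) to test compounds and scored growth inhibition relative to vehicle-treated controls.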

[6] = NCI Yeast Anticancer Drug Screen. Data for the bub3 strain (AID 167); conditions: S. cerevisiae bub3 mutant strain, hits give high values
Method in brief: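 In this screen, a yeast mutant lacking normal mitotic checkpoint function is challenged with compound. Relative growth versus vehicle gives the inhibition value.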

[7] = NCI Yeast Anticancer Drug Screen. Data for the wt2 strain (AID 169);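 note: 0% = growth of vehicle-treated yeast cultures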; conditions: S. cerevisiae wt2 strain growth inhibition, hits give high values
Method in brief: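 Steps: yeast strain treated with compound; growth recorded; inhibition calculated relative to cultures given vehicle alone.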

[8] = NCI Yeast Anticancer Drug Screen. Data for the sgs1 strain (AID 173);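 note: 0% = growth of vehicle-only control cultures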; conditions: S. cerevisiae sgs1 mutant, hits give high values
Method in brief: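 Inhibition of yeast growth served as the measure. The mutant strain was treated with each compound, and growth was normalised to cultures receiving vehicle alone.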

[9] = NCI Yeast Anticancer Drug Screen. Data for the mlh1 rad18 strain (AID 175); conditions: S. cerevisiae mlh1 rad18 strain growth inhibition, hits give high values
Method in brief: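 Compound-treated yeast growth, normalised to vehicle controls. Strain bears defined DNA repair mutations.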

[10] = NCI Yeast Anticancer Drug Screen. Data for the rad18 strain (AID 177); conditions: S. cerevisiae rad18 mutant growth inhibition, hits give high values
Method in brief: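 Inhibition values reflect reduced yeast growth compared with vehicle-treated controls, using a strain engineered with a DNA damage repair defect.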

[11] = NCI Yeast Anticancer Drug Screen. Data for the rad52 strain (AID 147);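 note: 0% = growth of vehicle-treated control cultures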; conditions: S. cerevisiae rad52 mutant growth inhibition, hits give high values
Method in brief: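 Genetically altered yeast (DNA damage repair defect) treated with compound; inhibition calculated relative to vehicle.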

[12] = NCI Yeast Anticancer Drug Screen. Data for the wt1 strain (AID 149);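 note: 0% = growth of vehicle-treated wt1 cultures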; conditions: S. cerevisiae wt1 strain (SPY 50644) growth inhibition, hits give high values
Method in brief: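 wt1 strain grown with compound or vehicle; inhibition taken from the growth difference.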

[13] = NCI Yeast Anticancer Drug Screen. Data for the rad50EPP+ strain (AID 151);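 note: 0% = growth of vehicle-treated control cultures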; conditions: S. cerevisiae rad50 mutant strain, hits give high values
Method in brief: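 Strain rad50EPP+; compound exposure; % growth inhibition vs vehicle.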

[14] = NCI Yeast Anticancer Drug Screen. Data for the rad50 strain (AID 155);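 note: 0% = growth of vehicle-only cultures of the same strain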; conditions: S. cerevisiae rad50 strain growth inhibition, hits give high values
Method in brief: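 DNA repair mutant yeast, compound exposure, growth read-out; inhibition is taken relative to vehicle.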

[15] = at 5.0 µM (retest, dose inferred, filed as 0.5)
[16] = at 50.0 µM (retest, dose inferred, filed as 5.0)

Measured: growth inhibition

O=S(=O)(N/N=C/c1cccc(Cl)c1)c1ccccc1
active: [1]; at 100.0 µM 91% | [2]; at 33.0 µM 73% | [2]; at 100.0 µM 99% | [3]; [16] 86% | [4]; at 33.0 µM 84% | [4]; at 100.0 µM 82% | [5]; [16] 89% | [6]; at 33.0 µM 79% | [6]; [16] 88% | [6]; at 100.0 µM 98% | [7]; at 33.0 µM 86% | [7]; at 100.0 µM 99% | [8]; at 33.0 µM 77% | [8]; at 100.0 µM 99% | [9]; [16] 95% | [9]; at 50.0 µM 96.8% | [10]; at 33.0 µM 86% | [10]; at 100.0 µM 99%
inactive: [2]; at 1.2 µM -7% | [2]; at 3.7 µM -6% | [2]; at 11.0 µM -1% | [3]; [15] -1% | [3]; at 50.0 µM 63.7% | [4]; at 1.2 µM -10% | [4]; at 3.7 µM -7% | [4]; at 11.0 µM 27% | [5]; [15] 20% | [5]; at 50.0 µM 67.4% | [6]; at 1.2 µM 1% | [6]; at 3.7 µM 1% | [6]; [15] -12% | [6]; at 11.0 µM 11% | [6]; at 50.0 µM 63.3% | [7]; at 1.2 µM -4% | [7]; at 3.7 µM -4% | [7]; at 11.0 µM 0% | [8]; at 1.2 µM 1% | [8]; at 3.7 µM 4% | [8]; at 11.0 µM 18% | [9]; [15] 57% | [10]; at 1.2 µM -3% | [10]; at 3.7 µM 1% | [10]; at 11.0 µM 29%

CC(C)(C)[OH+][O-].[O-]c1ccc(Cl)cc1C=Nc1ccc(Cl)cc1[O-].[O]=[V]
active: [14]; at 50.0 µM 93.8% | [14]; at 100.0 µM 83% | [1]; at 50.0 µM 94.5% | [3]; at 50.0 µM 91.5% | [5]; at 50.0 µM 90.5% | [6]; at 50.0 µM 92.7% | [6]; at 100.0 µM 76% | [9]; at 50.0 µM 95.2% | [10]; at 100.0 µM 78%
inactive: [11]; at 1.2 µM 0% | [11]; at 3.7 µM 4% | [11]; at 11.0 µM 11% | [11]; at 33.0 µM 30% | [11]; at 100.0 µM 59% | [12]; at 1.2 µM 12% | [12]; at 3.7 µM 11% | [12]; at 11.0 µM 15% | [12]; at 33.0 µM 19% | [12]; at 100.0 µM 29% | [13]; at 1.2 µM 0% | [13]; at 3.7 µM 10% | [13]; at 11.0 µM 26% | [13]; at 33.0 µM 43% | [13]; at 100.0 µM 60% | [14]; at 1.2 µM -3% | [14]; at 3.7 µM 34% | [14]; [15] 19% | [14]; at 11.0 µM 44% | [14]; at 33.0 µM 46% | [14]; [16] 17% | [1]; at 1.2 µM 10% | [1]; at 3.7 µM 17% | [1]; [15] 24% | [1]; at 11.0 µM 13% | [1]; at 33.0 µM 31% | [1]; [16] 9% | [1]; at 100.0 µM 56% | [2]; at 1.2 µM 4% | [2]; at 3.7 µM 9% | [2]; at 11.0 µM 12% | [2]; at 33.0 µM 26% | [2]; at 100.0 µM 54% | [3]; [15] 20% | [3]; [16] 40% | [4]; at 1.2 µM -3% | [4]; at 3.7 µM -3% | [4]; at 11.0 µM 0% | [4]; at 33.0 µM 11% | [4]; at 100.0 µM 26% | [5]; [15] 6% | [5]; [16] 3% | [6]; at 1.2 µM 19% | [6]; at 3.7 µM 30% | [6]; [15] 41% | [6]; at 11.0 µM 45% | [6]; at 33.0 µM 58% | [6]; [16] 16% | [7]; at 1.2 µM 14% | [7]; at 3.7 µM 24% | [7]; at 11.0 µM 13% | [7]; at 33.0 µM 20% | [7]; at 100.0 µM 30% | [8]; at 1.2 µM 12% | [8]; at 3.7 µM 16% | [8]; at 11.0 µM 23% | [8]; at 33.0 µM 33% | [8]; at 100.0 µM 53% | [9]; [15] 24% | [9]; [16] 12% | [10]; at 1.2 µM 4% | [10]; at 3.7 µM 19% | [10]; at 11.0 µM 24% | [10]; at 33.0 µM 47%
